This is part of a sample that, as a whole, favours compounds with a hit. Of some 83,000 tested, about 20% had one in any assay.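 Plates (96-well) were seeded with cells, treated with compound at one concentration, and incubated for 48 hours before percent growth was determined.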 A number with no mark means an inactive call. The source made the active and inactive calls.
System: NCI/ADR-RES ovarian
Test: NCI-60 one-dose screen, 48 h (100 = growth as untreated, 0 = no growth, -100 = all killed)
Conditions: 10 µM unless noted
Protocol: Growth inhibition of the NCI/ADR-RES human […] tumor cell line is measured as a screen for anti-cancer activity. Cells are grown in 96 well plates and exposed to the test compound for 48 hours. Compounds are tested at a single concentration, which is 10^-5 M for most compounds. The reported endpoint is percent growth (GI% or GIPRCNT), where numbers from 0 - 100% represent growth inhibition, and numbers from -100% - 0 represent cell death. For example, a value of 40 represents 60% growth inhibition. A value of 0 means no net growth occurred over the course of the experiment. A value of -40 indicates 40% of cells at the beginning of the experiment died by the end of the experiment. A value of -100 means all cells are dead at the end of the experiment.
NCI-60 Human Tumor Cell Lines Screen was performed using the standard one-dose NCI protocol, which is described in more detail at https://dtp.cancer.gov/discovery_development/nci-60/default.htm.
Compounds with GIPRCNT values below 10 were considered active. Activity score was based on GIPRCNT using the following formula: […]
Score is 0 for GIPRCNT values of 100 or above, 50 for GIPRCNT values of 0, and 100 for GIPRCNT values of -100.

Compared with `CN(C)c1ccc(/C=C/c2sc3ccc4ccccc4c3[n+]2C)cc1`, `CN(C)c1ccc(/C=C/c2ccnc3ccccc23)cc1` is lower in growth: 34% for the first, 29.3% for the second.

Going from `CCN(CC)CC(O)c1cc(-c2ccc(Cl)cc2)nc2cc(Cl)ccc12` (stereo not given) to `Clc1ccc(Cc2nc3ccccc3s2)cc1`, the growth rises from 29.8% to 94.9%.

First: Oc1c(C(Nc2ccccc2)c2ccccc2)ccc2cccnc12 (stereo not given)
Second: O=C(c1ccccc1)C(Br)C(Br)c1ccccc1 (stereo not given)
The growth of the first is lower: 16.8% for the first, 117% for the second.

Compared with `O=C1Nc2ccc(Br)cc2C1=O`, `Cc1ccc(NC2=CC(=O)C(=O)c3ccccc32)cc1` is lower in growth: 108% for the first, 19.3% for the second.

Going from `CC(C)c1ccc(Nc2n[nH]c(=S)s2)cc1` to `CC(C)N=C(N)/N=C(\N)Nc1ccc2ccc3ccccc3c2c1`, the growth falls from 102% to 41.5%.

Going from `O=C(Cc1nc2cc(Cl)c(Cl)cc2nc1CC(=O)c1cccnc1)c1cccnc1` to `COc1ccc(C(Cn2ccnc2)Sc2ccc(Cl)c(Cl)c2)cc1` (stereo not given), the growth falls from 76.4% to 69.1%.

Compared with `CCCCCCCCCCCC(=O)OC(C)C(=O)NCCCC` (stereo not given), `CCCCCCCCCCCCCCCC[N+]1(C)CCCC1c1cccnc1` (stereo not given) is lower in growth: 101% for the first, 87.8% for the second.

`CC1(O)CCCCCC1` and `O=C1C=CC(=O)N1C1CCCCCCCCCCC1` are the same in growth: 102% for the first, 102% for the second.

Going from `O=[N+]([O-])c1ccc2c(c1)Cc1ccccc1-2` to `O=[N+]([O-])c1ccc([I+]c2ccccc2)cc1`, the growth falls from 99% to 28.9%.

Going from `Cc1cc(C(=O)c2ccc(Cl)cc2)ccc1O` to `O=C(c1ccc(O)c(Br)c1)c1ccc(O)c(Br)c1`, the growth rises from 92.2% to 105%.

Compared with `CCCCCCCCCCCC1N=C(N)N=C(N)N1c1cccc(Br)c1` (stereo not given), `NCCCN(CCCN)CCCNCc1c2ccccc2c(CNCCCN(CCCN)CCCN)c2ccccc12` is lower in growth: 105% for the first, 93.9% for the second.

Compared with `O=[n+]1c2ccccc2n([O-])c2cc(Cl)ccc21`, `O=C(c1ccccc1)c1cc2ccccc2oc1=O` is higher in growth: 59.6% for the first, 100% for the second.

Compared with `N#CC1c2ccccc2C=CN1C(=O)CCCl` (stereo not given), `O=C(c1ccccc1)N(CCCl)C(=O)N(CCCl)C(=O)c1ccccc1` is lower in growth: 102% for the first, 91.8% for the second.

Compared with `Nc1nc2ncc(CNc3ccc(C(=O)NC(CCC(=O)NC(CCC(=O)NC(CCC(=O)NC(CCC(=O)NC(CCC(=O)O)C(=O)O)C(=O)O)C(=O)O)C(=O)O)C(=O)O)cc3)nc2c(=O)[nH]1` (stereo not given), `COc1ccc(C(OCC2OC(n3ccc(NC(=O)c4ccccc4)nc3=O)C(O)C2O)(c2ccccc2)c2ccccc2)cc1` (stereo not given) is lower in growth: 119% for the first, 38.1% for the second.

Going from `c1csc(-c2[nH]nc3c2CCc2ccccc2-3)c1` to `OC(CSc1ccccc1)CN1CCN(c2ccc(Cl)cc2)CC1` (stereo not given), the growth falls from 98.7% to 89.1%.

Compared with `CC1(C)OC2C(COC(c3ccccc3)(c3ccccc3)c3ccccc3)OC(c3c[nH]c4c(N)ncnc34)C2O1` (stereo not given), `CC1(C)N=c2cc3c(cc2N1c1ccc(Cl)cc1)=Nc1ccccc1N3c1ccc(Cl)cc1` is lower in growth: 86.9% for the first, 20.4% for the second.

Compared with `Cc1cc(C)c([I+]c2c(C)cc(C)cc2C)c(C)c1`, `COc1cc(OC)c(/C=C/c2c3ccccc3cc[n+]2C)c(OC)c1` is higher in growth: 78% for the first, 96.6% for the second.

Going from `O=[N+]([O-])CC(O)c1ccccc1` (stereo not given) to `CCOC(=O)/C(=C\c1ccc2ccccc2c1)P(=O)(OCC)OCC`, the growth falls from 101% to 10.4%.

With `Cc1cc(N/N=C/c2ccccn2)nc2ccccc12` the growth was 7.9% (active).
With `O=C(c1ccccc1)c1ccc(O)c2ncccc12` the growth was 2.55% (active).
With `COc1cccc2c1C(=O)c1c(O)c3c(c(O)c1C2=O)C[C@@](O)(C(=O)CO)C[C@@H]3OC1CC(OC(C)=O)C(OC(C)=O)C(C)O1` (stereo not given in full) the growth was 2.46% (active).
In the case of `Cc1ccc(/C=C2\CNC/C(=C\c3ccc(C)cc3)C2=O)cc1`, the growth is reported as -51.3% (active).
